Laboratory results taken from PubChem BioAssay (NCATS).
Records with an inconclusive call do not appear. The source made the active and inactive calls. Unless noted, the call rests on the fitted dose curve; in most records, active means well fitted curve in the direction sought with a large enough effect; inconclusive means small, poorly fitted or top-dose-only effect, or another doubt; inactive means no such curve, though single readings can be large; an effect the other way counts as inactive or inconclusive.

Columns and labels:
[1] = qHTS for Inhibitors of Plasmodium falciparum (DD2) proliferation (AID 504314);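 further: parasite DNA measured by SYBR Green fluorescence after red cell lysis; plate controls were DMSO vehicle for no effect and artemisinin wells for full effect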; conditions: P. falciparum Dd2 in erythrocytes, SYBR Green growth, 72 h; series mostly up to 6.11 µM
Outline: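 Erythrocytes infected with P. falciparum Dd2 (0.3% parasitemia, 2.5% hematocrit) exposed to compound 72 h at 37C, 5% CO2. Parasite DNA quantified by SYBR Green fluorescence after saponin/Triton lysis overnight; normalized to 0.29 uM artemisinin and DMSO.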

[2] = qHTS for Inhibitors of Plasmodium falciparum (7G8) proliferation (AID 504316);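 further: 0% = DMSO vehicle and -100% = 0.29 µM artemisinin full kill; nearly all actives have a fitted effect of over 65% in size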; conditions: P. falciparum 7G8 in erythrocytes, SYBR Green DNA, 72 h; series mostly up to 6.7 µM
Outline: (§1)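 Erythrocytes infected with P. falciparum line (0.3% parasitemia, 2.5% hematocrit final) incubated with compounds 72 h at 37 °C, 5% CO2; SYBR Green lysis buffer added, fluorescence read next day. Normalized to 0.29 uM artemisinin and DMSO.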

[3] = qHTS for Inhibitors of Plasmodium falciparum (HB3) proliferation (AID 504318);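 further: 0% = DMSO vehicle and -100% = artemisinin control; nearly all actives have a fitted effect of over 60% in size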; conditions: P. falciparum HB3 in erythrocytes, SYBR Green DNA, 72 h; series mostly up to 7.21 µM
Outline: as §1

[4] = qHTS for Inhibitors of Plasmodium falciparum (CP250) proliferation (AID 504320);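 further: plate controls were DMSO vehicle for no effect and 0.29 µM artemisinin control for full effect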; conditions: P. falciparum CP250 in erythrocytes, SYBR Green DNA, 72 h; series mostly up to 6.7 µM
Outline: as §1

[5] = target: Atrial natriuretic peptide receptor 1 (Homo sapiens) (UniProt P16066); experiment: Natriuretic polypeptide receptor (hNpr1) antagonism - Pilot CMLD screen (AID 1347052; calls by dose curve;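 further: HEK293 cells with hNpr1 stimulated by hNppA peptide at 0.1 nM; cGMP level read as GloSensor luciferase luminescence after agonist stimulation; on the % scale 0 is the no-effect control and ±100 the full control effect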); conditions: HEK293 hNpr1 GloSensor cGMP luminescence, ANP-stimulated; series mostly up to 9.22 µM
Sequence of Atrial natriuretic peptide receptor 1 (Homo sapiens) (P16066 whole entry, looked up): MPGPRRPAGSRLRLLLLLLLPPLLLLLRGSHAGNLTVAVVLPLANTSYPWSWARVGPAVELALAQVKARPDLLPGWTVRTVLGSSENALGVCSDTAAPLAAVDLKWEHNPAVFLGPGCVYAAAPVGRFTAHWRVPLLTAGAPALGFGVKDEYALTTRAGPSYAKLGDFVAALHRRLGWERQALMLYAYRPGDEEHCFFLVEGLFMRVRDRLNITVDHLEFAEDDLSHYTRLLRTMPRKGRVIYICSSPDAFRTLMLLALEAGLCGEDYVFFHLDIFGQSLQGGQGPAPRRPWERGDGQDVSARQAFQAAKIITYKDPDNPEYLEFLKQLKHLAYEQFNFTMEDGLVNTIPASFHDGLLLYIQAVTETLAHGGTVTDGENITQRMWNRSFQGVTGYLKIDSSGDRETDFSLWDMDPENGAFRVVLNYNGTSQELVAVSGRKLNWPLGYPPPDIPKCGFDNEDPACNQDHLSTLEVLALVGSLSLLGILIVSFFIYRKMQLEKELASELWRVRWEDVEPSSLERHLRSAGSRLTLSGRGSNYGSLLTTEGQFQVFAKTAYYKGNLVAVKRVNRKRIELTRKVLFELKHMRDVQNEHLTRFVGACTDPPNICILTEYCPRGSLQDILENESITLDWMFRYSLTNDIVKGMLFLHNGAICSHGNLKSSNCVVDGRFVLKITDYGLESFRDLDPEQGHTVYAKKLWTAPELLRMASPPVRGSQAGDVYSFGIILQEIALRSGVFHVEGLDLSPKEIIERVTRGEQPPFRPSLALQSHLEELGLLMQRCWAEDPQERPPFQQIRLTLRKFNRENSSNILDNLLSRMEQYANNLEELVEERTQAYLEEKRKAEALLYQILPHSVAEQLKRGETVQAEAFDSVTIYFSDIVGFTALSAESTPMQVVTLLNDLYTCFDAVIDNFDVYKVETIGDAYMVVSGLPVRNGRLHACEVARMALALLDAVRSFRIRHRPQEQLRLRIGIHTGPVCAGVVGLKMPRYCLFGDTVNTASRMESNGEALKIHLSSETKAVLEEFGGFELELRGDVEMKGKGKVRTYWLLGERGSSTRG

[6] = target: Cytochrome P450 2C9 (Homo sapiens) (UniProt P11712); experiment: qHTS Assay for Inhibitors and Substrates of Cytochrome P450 2C9 (AID 883); conditions: recombinant CYP2C9, luciferin-H luminescence, 60 min; series mostly up to 57.1 µM; further: on the % scale 0 is the no-effect control and ±100 the full control effect; nearly all actives have a fitted effect of over 60% in size
Sequence of Cytochrome P450 2C9 (Homo sapiens) (P11712 whole entry, looked up): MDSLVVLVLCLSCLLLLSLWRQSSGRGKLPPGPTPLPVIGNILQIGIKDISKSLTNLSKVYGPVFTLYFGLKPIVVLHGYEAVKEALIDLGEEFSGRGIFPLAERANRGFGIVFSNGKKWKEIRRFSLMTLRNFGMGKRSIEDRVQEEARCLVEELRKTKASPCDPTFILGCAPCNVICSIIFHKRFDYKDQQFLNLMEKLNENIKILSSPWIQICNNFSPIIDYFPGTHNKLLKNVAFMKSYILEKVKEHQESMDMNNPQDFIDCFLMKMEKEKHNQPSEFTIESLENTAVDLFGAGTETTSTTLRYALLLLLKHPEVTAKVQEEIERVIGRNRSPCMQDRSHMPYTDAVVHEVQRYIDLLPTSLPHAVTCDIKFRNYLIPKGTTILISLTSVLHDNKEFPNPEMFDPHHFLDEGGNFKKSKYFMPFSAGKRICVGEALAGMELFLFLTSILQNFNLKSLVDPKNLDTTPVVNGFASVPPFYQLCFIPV
Outline: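 Signal: luciferase luminescence reporting luciferin produced by CYP2C9. Conditions: 10nM enzyme, Luciferin-H 100uM at KM, 25mM KPO4, 37C, 60 min NADPH-driven reaction. Reference: 57uM sulphaphenazole as 100% inhibition.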

[7] = target: Cytochrome P450 3A4 (Homo sapiens) (UniProt P08684); experiment: qHTS Assay for Inhibitors and Substrates of Cytochrome P450 3A4 (AID 884); conditions: recombinant CYP3A4, Luciferin-PPXE luminescence; series mostly up to 57.1 µM; further: on the % scale 0 is the no-effect control and ±100 the full control effect; nearly all actives have a fitted effect of over 50% in size
Sequence of Cytochrome P450 3A4 (Homo sapiens) (P08684 whole entry, looked up): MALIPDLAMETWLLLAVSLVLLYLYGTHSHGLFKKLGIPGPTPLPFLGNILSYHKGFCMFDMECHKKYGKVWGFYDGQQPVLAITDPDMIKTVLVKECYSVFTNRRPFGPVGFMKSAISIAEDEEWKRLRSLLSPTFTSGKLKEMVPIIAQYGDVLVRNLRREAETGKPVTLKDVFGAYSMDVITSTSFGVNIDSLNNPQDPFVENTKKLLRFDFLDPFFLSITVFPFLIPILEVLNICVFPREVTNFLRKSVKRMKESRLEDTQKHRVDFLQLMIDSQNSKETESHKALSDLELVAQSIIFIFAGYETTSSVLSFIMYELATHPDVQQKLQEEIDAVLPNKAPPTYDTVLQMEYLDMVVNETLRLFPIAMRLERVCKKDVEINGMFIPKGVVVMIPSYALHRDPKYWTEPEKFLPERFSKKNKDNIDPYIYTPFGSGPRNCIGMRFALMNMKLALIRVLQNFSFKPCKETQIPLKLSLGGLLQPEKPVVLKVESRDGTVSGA
Outline: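 20 nM human CYP3A4 with 25 uM Luciferin-PPXE (at KM) in 200 mM KPO4, preincubated 10 min with compound; NADPH regeneration started a 60 min RT reaction. Luciferin detected by luminescence, normalized to 57 uM ketoconazole as full inhibition.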

[8] = target: Cytochrome P450 2C19 (Homo sapiens) (UniProt P33261); experiment: qHTS Assay for Inhibitors and Substrates of Cytochrome P450 2C19 (AID 899); conditions: recombinant CYP2C19, luciferin-H EGE luminescence; series mostly up to 57.1 µM; further: on the % scale 0 is the no-effect control and ±100 the full control effect; nearly all actives have a fitted effect of over 60% in size
Sequence of Cytochrome P450 2C19 (Homo sapiens) (P33261 whole entry, looked up): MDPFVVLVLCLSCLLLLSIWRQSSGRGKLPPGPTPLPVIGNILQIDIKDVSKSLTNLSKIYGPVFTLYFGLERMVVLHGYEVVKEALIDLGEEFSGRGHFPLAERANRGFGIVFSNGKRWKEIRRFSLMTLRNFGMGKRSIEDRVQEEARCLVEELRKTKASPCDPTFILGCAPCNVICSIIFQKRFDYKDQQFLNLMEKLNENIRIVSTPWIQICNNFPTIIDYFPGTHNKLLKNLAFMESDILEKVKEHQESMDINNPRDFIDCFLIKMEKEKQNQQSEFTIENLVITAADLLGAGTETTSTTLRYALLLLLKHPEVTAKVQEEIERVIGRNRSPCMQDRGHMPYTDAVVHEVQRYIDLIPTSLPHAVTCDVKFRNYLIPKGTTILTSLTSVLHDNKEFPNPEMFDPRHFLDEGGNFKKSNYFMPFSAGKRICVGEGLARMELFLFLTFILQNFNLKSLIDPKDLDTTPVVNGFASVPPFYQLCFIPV
Outline: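 Signal comes from luciferase acting on luciferin released by CYP2C19-mediated hydroxylation of Luciferin-H EGE, 10uM (KM). Assay mix: 5nM enzyme, 50mM KPO4; 60 min at 37C with NADPH regeneration. Data normalized against 57uM ketoconazole.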

[9] = target: Cytochrome P450 3A4 (Homo sapiens) (UniProt P08684); experiment: qHTS Assay for Activators of Cytochrome P450 3A4 (AID 885); conditions: recombinant CYP3A4, Luciferin-PPXE luminescence, 60 min; series mostly up to 57.1 µM; further: nearly all actives have a fitted effect of over 65% in size
Outline: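 Human CYP3A4 (20 nM) with Luciferin-PPXE at 25 uM (its KM) in 200 mM KPO4; 10 min compound preincubation, then NADPH regeneration and 60 min reaction at RT. Luciferin read by luminescence; normalized to 57 uM ketoconazole full inhibition.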

[10] = target: Cytochrome P450 2D6 (Homo sapiens) (UniProt P10635); experiment: qHTS Assay for Inhibitors and Substrates of Cytochrome P450 2D6 (AID 891); conditions: recombinant CYP2D6, luciferin-ME EGE luminescence; series mostly up to 57.1 µM;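 further: luciferin methyl ether substrate demethylated by CYP2D6 with NADPH regeneration; on the % scale 0 is the no-effect control and ±100 the full control effect; nearly all actives have a fitted effect of over 60% in size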
Sequence of Cytochrome P450 2D6 (Homo sapiens) (P10635 whole entry, looked up): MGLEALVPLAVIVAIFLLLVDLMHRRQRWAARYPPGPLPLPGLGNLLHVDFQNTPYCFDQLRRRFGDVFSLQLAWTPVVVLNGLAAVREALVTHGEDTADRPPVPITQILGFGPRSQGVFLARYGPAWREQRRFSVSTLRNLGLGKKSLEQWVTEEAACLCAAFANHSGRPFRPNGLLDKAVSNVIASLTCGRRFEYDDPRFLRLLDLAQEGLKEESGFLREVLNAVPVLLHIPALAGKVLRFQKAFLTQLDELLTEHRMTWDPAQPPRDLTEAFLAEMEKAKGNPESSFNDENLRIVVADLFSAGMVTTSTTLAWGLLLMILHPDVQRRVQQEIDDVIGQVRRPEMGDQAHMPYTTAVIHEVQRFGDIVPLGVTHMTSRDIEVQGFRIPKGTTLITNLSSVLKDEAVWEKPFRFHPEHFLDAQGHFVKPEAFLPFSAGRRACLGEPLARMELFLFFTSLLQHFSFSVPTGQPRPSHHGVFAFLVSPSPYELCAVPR
Outline: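 Human CYP2D6 (5 nM) with 30 uM Luciferin-ME EGE (at Km) in 100 mM KPO4, compound preincubated 10 min, then NADPH regeneration system for 60 min at room temperature. Luciferin read by luminescence; normalized to 1.43 uM quinidine.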

CCN1C(=NCc2ccc(OC)cc2)NC(c2cccc(F)c2)C(C(=O)OC)=C1C (configuration not stated)
inactive: Potency [1] | Potency [2] | Potency [3] | Potency [4] | Potency [5]

COC(=O)NC(c1ccccc1)C1(C(=O)OC)C(=O)Cc2ccccc21 (configuration not stated)
inactive: Potency [1] | Potency [2] | Potency [3] | Potency [4] | Potency [5]

CCN(CC)CCCN1C=C2C(=O)C(C)(OC(=O)C3CCCC3)C(=O)C=C2C=C1c1ccsc1 (configuration not stated)
inactive: activity, negative = inhibition [1] -4.1% [at 1.12 µM] | Potency [2] | Potency [3] | Potency [4] | Potency [5]

COC(=O)C1=C(C)N(Cc2ccccc2)C(=NCCc2c[nH]c3ccccc23)NC1c1ccc(Br)cc1 (configuration not stated)
inactive: Potency [1] | Potency [2] | Potency [3] | Potency [4] | Potency [5]

COC(=O)N[C@H](C[N+](=O)[O-])C(C)(C)C
inactive: Potency [1] | Potency [2] | Potency [3] | Potency [4] | Potency [5]

COc1ccc(COC(=O)NN=C2C[C@@H](O)[C@@H](O)[C@@H]3[C@H]4C(=O)N(C5CCCCC5)C(=O)[C@@H]4CC[C@H]23)cc1
inactive: Potency [1] | Potency [2] | Potency [3] | Potency [4] | Potency [5]

CC(C)(C)Nc1oc(-c2ccccc2)nc1-c1ccccc1F
inactive: Potency [1] | Potency [2] | Potency [3] | Potency [4] | Potency [5]

CC(C)(C(O)c1ccc([N+](=O)[O-])cc1)[N+](=O)[O-] (configuration not stated)
inactive: Potency [1] | Potency [2] | Potency [3] | Potency [4] | Potency [5]

COC(=O)C(C(=O)OC)[C@@H]1O[C@@]23COCC[C@]2(C)[C@@H]3c2ccccc21
inactive: Potency [1] | Potency [2] | Potency [3] | Potency [4] | Potency [5]

C=CCN=C1N[C@@H](c2ccccc2)[C@H](C(=O)OC)[C@@H](C)N1CC
inactive: Potency [1] | Potency [2] | Potency [3] | Potency [4] | Potency [5]

COC(=O)N[C@@H](C=Cc1ccccc1)[C@@H](C)[N+](=O)[O-]
inactive: Potency [1] | Potency [2] | Potency [3] | Potency [4] | Potency [5]

CC(=O)OC[C@H]1O[C@H](CC=NO[C@H](C)c2cn([C@H](CO)Cc3ccccc3)nn2)C=C[C@@H]1OC(C)=O
inactive: Potency [1] | Potency [2] | Potency [3] | Potency [4] | Potency [5]

CC1(OC(=O)c2cccs2)C(=O)C=C2C=C3CCCN3C=C2C1=O (configuration not stated)
inactive: activity, negative = inhibition [1] -0.249% [at 1.12 µM] | Potency [2] | Potency [3] | Potency [4] | Potency [5]

C=CCOC(=O)N[C@@H](c1cccc(OC)c1)[C@@H](C)C=CCC(=O)O
inactive: Potency [1] | Potency [2] | Potency [3] | Potency [4] | Potency [5]

CCOC(=O)CN1C(=O)NC(c2cccc(C(F)(F)F)c2)C(C(=O)OC)=C1C (configuration not stated)
inactive: Potency [1] | Potency [2] | Potency [3] | Potency [4] | Potency [5]

CCCCCCCC=CC1=CC2(C)CC1(C)C(CCCCCCC)CC2=O (configuration not stated)
inactive: Potency [1] | Potency [2] | Potency [3] | Potency [4] | Potency [5]

CC1(O)C(=O)C=C2C=C(CCCCOCc3ccccc3)OC=C2C1=O (configuration not stated)
inactive: activity change, negative = inhibition [6] -27.6% [at 11.4 µM] | activity change, negative = inhibition [7] -25.3% [at 11.4 µM] | activity, negative = inhibition [8] -23.3% [at 11.4 µM] | Potency [1] | Potency [2] | Potency [4] | Potency [5]

C=CCOC(=O)N[C@@H](c1ccccc1)[C@@H](C)[N+](=O)[O-]
inactive: Potency [1] | Potency [2] | Potency [4] | Potency [5]

COc1ccc2c(c1)[C@@H](NC(=O)C(F)(F)F)[C@@H]1CCCC[C@]21c1ccccc1
inactive: Potency [1] | Potency [2] | Potency [4] | Potency [5]

CC(=O)Nc1ccc(S(=O)(=O)N2CCc3nc(-c4ccccc4)c4c(c3C2)CO[C@@H](C)C4)cc1
inactive: activity, negative = inhibition [1] -1.41% [at 1.12 µM] | Potency [2] | Potency [3] | Potency [4] | Potency [5]

CC(Nc1oc(-c2ccccc2)nc1C(C)(C)C)c1ccccc1 (configuration not stated)
inactive: Potency [1] | Potency [2] | Potency [4] | Potency [5]

C=C(CC(=O)OC)C[C@]1(CC(=O)OC)CC2(CC=C(C)C)C(=O)C(C(=O)c3ccccc3)=C(OC(=O)c3ccc(Br)cc3)C(CC=C(C)C)(C1)C2=O (some centres not stated)
inactive: activity change, negative = inhibition [6] 7.13% [at 11.4 µM] | activity change, positive = activation [9] -37.5% [at 11.4 µM] | activity change, negative = inhibition [10] -5% [at 11.4 µM] | activity, negative = inhibition [8] 79.8% [at 11.4 µM] | Potency [1] | Potency [2] | Potency [3] | Potency [4] | Potency [5]

C[C@@H]1NC(=O)[C@@H](C)COC(=O)[C@H](C)NC(=O)[C@@H](C)COC1=O
inactive: Potency [1] | Potency [2] | Potency [3] | Potency [4] | Potency [5]

CC(=O)OC[C@H]1O[C@@H](ON=C(C)CCC(=O)OC[C@H]2O[C@H](C#Cc3ccccc3)C=C[C@H]2Oc2ccc(C)cc2)[C@H](OC(C)=O)[C@@H](OC(C)=O)[C@H]1OC(C)=O
inactive: Potency [1] | Potency [3] | Potency [4] | Potency [5]
